Screen size: about 5,500 compounds; about 2,000 (36%) were called active. Another 18% or so got no clear call; they are omitted. No stated cut-off is given here; in the data, active means normalized growth mostly below about 0.91 (no sharp cut-off); inconclusive means no clear call, values can overlap the other calls; inactive means mostly above about 0.92. The list shows a part of the results.
Assay: chemical genetic growth profiling, strain panel (AID 1159580);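 further: tested at 20 µM; growth read once vehicle control cultures reached saturation at 30 °C; 1 = growth at the plate median or of vehicle wells; lower values mean less growth of the strain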
Settings: growth OD
[1] = S. cerevisiae deletion strains, locus YHR030C, strain SLT2, hits give low values

Measured: normalized growth

Cc1cc(C(F)(F)F)c(C#N)c(=O)[nH]1
inactive: S. cerevisiae deletion strains, locus YAL013W, strain DEP1, hits give low values 1.02 | S. cerevisiae deletion strains, locus YBR229C, strain ROT2, hits give low values 1 | S. cerevisiae deletion strains, locus YCL061C, strain MRC1, hits give low values 1 | S. cerevisiae deletion strains, locus YDL101C, strain DUN1, hits give low values 0.995 | S. cerevisiae deletion strains, locus YDL134C, strain PPH21, hits give low values 1.01 | S. cerevisiae deletion strains, locus YDR150W, strain NUM1, hits give low values 0.982 | S. cerevisiae deletion strains, locus YEL061C, strain CIN8, hits give low values 1 | S. cerevisiae deletion strains, locus YGR078C, strain PAC10, hits give low values 1 | [1] 1.01 | S. cerevisiae deletion strains, locus YHR087W, strain rtc3, hits give low values 1 | S. cerevisiae deletion strains, locus YJL187C, strain SWE1, hits give low values 1 | S. cerevisiae deletion strains, locus YJR043C, strain POL32, hits give low values 0.997 | S. cerevisiae deletion strains, locus YJR075W, strain HOC1, hits give low values 1.03 | S. cerevisiae deletion strains, locus YKL190W, strain CNB1, hits give low values 1.01 | S. cerevisiae deletion strains, locus YLR039C, strain RIC1, hits give low values 1.04 | S. cerevisiae deletion strains, locus YLR058C, strain SHM2 (second series), hits give low values 1 | S. cerevisiae deletion strains, locus YLR085C, strain ARP6, hits give low values 1.03 | S. cerevisiae deletion strains, locus YLR262C, strain YPT6, hits give low values 1.03 | S. cerevisiae deletion strains, locus YML094W, strain GIM5, hits give low values 0.997 | S. cerevisiae deletion strains, locus YMR219W, strain ESC1, hits give low values 1.01 | S. cerevisiae deletion strains, locus YMR263W, strain SAP30, hits give low values 0.963 | S. cerevisiae deletion strains, locus YNL128W, strain TEP1, hits give low values 1.02 | S. cerevisiae deletion strains, locus YNL153C, strain GIM3, hits give low values 1 | S. cerevisiae deletion strains, locus YNL298W, strain CLA4 (second series), hits give low values 1.02 | S. cerevisiae deletion strains, locus YNL322C, strain KRE1, hits give low values 1 | S. cerevisiae deletion strains, locus YNR030W, strain Alg12, hits give low values 1.02 | S. cerevisiae deletion strains, locus YOL006C, strain TOP1, hits give low values 1.06 | S. cerevisiae deletion strains, locus YPL055C, strain LGE1, hits give low values 1.02 | S. cerevisiae deletion strains, locus YPL241C, strain CIN2, hits give low values 0.941 | S. cerevisiae deletion strains, locus YPR135W, strain CTF4, hits give low values 1.06 | S. cerevisiae strains, strain wild type, hits give low values 1.02

O=C1CCc2ccc(OCCCCN3CCN(c4cccc(Cl)c4Cl)CC3)cc2N1
inactive: [1] 1.03 | S. cerevisiae deletion strains, locus YHR079C, strain IRE1, hits give low values 0.961 | S. cerevisiae deletion strains, locus YJL095W, strain BCK1, hits give low values 0.955 | S. cerevisiae deletion strains, locus YJR066W, strain TOR1, hits give low values 0.927 | S. cerevisiae deletion strains, locus YLR113W, strain HOG1, hits give low values 0.959 | S. cerevisiae deletion strains, locus YNL183C, strain NPR1, hits give low values 0.894 | S. cerevisiae deletion strains, locus YOR231W, strain MKK1, hits give low values 0.97 | S. cerevisiae deletion strains, locus YPL256C, strain CLN2, hits give low values 0.975

Reference: PubChem BioAssay AID1159580 (chemical genetic matrix, 2015)
